# aSyn UTR act: Activators via SNCA 5'UTR binding, MLPCN | AID 1814, 2009 | alpha-synuclein 5'UTR reporter, activators screen | 7.1% of 300,000 active | activity score, % (tested at 7.5 µM), hits read low; in the data active = activity score below about -60%
# Numbers stand for hits; 0 = inactive. A selection follows.
SMILES,aSyn UTR act
O=C(Nc1ccccc1C(F)(F)F)c1cc2ccccc2o1,-209.4
COc1ccc(C(=O)Nc2nc3ccccc3s2)cc1,0
O=C(CSCc1ccccc1)Nc1ccc(F)c(F)c1,-136
Nc1n[nH]c(N)c1N=Nc1cccc(C(F)(F)F)c1,-65.4
COc1ccccc1OCCNC(=O)c1ccc2c(c1)OCCO2,-68
O=[N+]([O-])c1ccc(O)c(C=Nc2ccc3nc(-c4ccccc4)[nH]c3c2)c1,-166
COc1ccc(/C=C/C(=O)Nc2cccc(C(C)=O)c2)cc1,-95
CN(C)C(=O)N1CCCC(C(=O)NCCc2ccccc2)C1 (stereo unspecified),-91.3
O=C(COc1ccc(Cl)cc1Cl)NC1CCSC1=O (stereo unspecified),-86.4
O=C(NCCN1CCOCC1)c1cc(-c2ccccc2)on1,-130.4
CCc1ccc(-c2cn3c(n2)SCC3)cc1,-99
Cc1csc(NC(=O)c2cn3ccccc3n2)n1,0
O=C(N[C@H]1CC1c1ccccc1)c1ccc([N+](=O)[O-])cc1 (stereo partly specified),-107
Cc1nn(-c2ccccc2)c(N)c1-c1ccccc1,-72
CCOC(=O)c1sc(NC(=O)c2ccc(C)o2)nc1C,-287
O=[N+]([O-])c1cccnc1NCCc1ccccc1,-159
COc1cc(C(=O)c2cocc2C(=O)c2ccc3c(c2)OCO3)cc(OC)c1OC,0
CCOC(=O)c1cn(-c2c(Cl)cccc2Cl)c2cc(Cl)c([N+](=O)[O-])cc2c1=O,-90
N/C(=N\OC(=O)c1ccc(F)cc1)c1ccccc1,-298
COc1ccc(-n2ncc(Cl)c(Cl)c2=O)cc1,-155
Cc1cc(Cl)n2c(nc3ccccc32)c1C#N,0
c1cnc(SCCOc2cccc3ccccc23)nc1,-186
COC(=O)Cn1c(=NC(=O)c2cccc(OC)c2)sc2cc(OC)ccc21,-87
Cc1cccc(NC(=O)c2ccc(CN3CCN(Cc4ccccc4)CC3)cc2)c1,-77
CN1C2CCC1/C(=C\c1ccccc1)C(=O)/C2=C\c1ccccc1,-185
SMILES,aSyn UTR act
CC1(c2ccccc2)CC(c2ccccc2)=Nc2ccccc2N1 (stereo unspecified),-104
Cn1c(CN2CCCC2)nc2cc(NC(=O)c3ccco3)ccc21,-116
Cc1ccc(-c2nn(-c3ccccc3)cc2/C=N/n2c(-c3ccncc3)n[nH]c2=S)cc1,-86
CCC(=O)Nc1cccc(-c2ccc(N3CCN(C)CC3)nn2)c1,-73
CC(C)C(=O)Nc1cccc(NC(=S)NC(=O)c2ccc3c(c2)OCO3)c1,-158
N#Cc1c(N2CCSCC2)nsc1-c1ccccc1Cl,-63
CCSc1nnc(NC(=O)c2cc3c(s2)CCCC3)s1,-187
Cc1cc2ccccn2c1C(=O)c1ccc([N+](=O)[O-])o1,-147.3
COc1ccccc1/C=C/C(=O)c1ccc(Cl)cc1,-62
Clc1nc2sccn2c1/C=N/n1cnc2ccccc21,-148
O=[N+]([O-])c1ccc2nc(-c3ccccc3)n(OCc3ccc(Cl)cc3)c2c1,-86.5
N#CC1=C(SCC(=O)c2ccccc2)NC2=C(C(=O)CCC2)C1c1ccco1 (stereo unspecified),-305.3
COC(=O)c1sc(NC(=O)/C=C/c2ccccc2Cl)nc1C,-87
Cn1c(NC(=O)/C=C/c2c(F)cccc2Cl)cc(=O)n(C)c1=O,-172.3
Cc1ccc(C(=O)/C=C/c2cn(CN3CCN(C)CC3)c3ccccc23)cc1,-231
COc1cc2c(cc1OC)C(c1ccccc1)N(C(=O)CCl)CC2 (stereo unspecified),-86
CCC1CCCCN1C(=O)CCCOc1ccccc1 (stereo unspecified),-113.3
CNC(=O)/C(C#N)=C/c1ccc(OCCOc2ccccc2)cc1,-66
C(=C/c1nccc2c1[nH]c1ccccc12)/c1ccc2c(c1)OCO2,-132
O=[N+]([O-])c1ccc(/C=N/N/C(=N/c2ccccn2)c2ccccn2)cc1,-125
O=C(/C=C/c1c(F)cccc1Cl)N1CCc2ccccc2C1,-85
CSc1cccc(NC(=O)c2ccco2)c1,-75
CN(C)C(=S)Nc1nc2ccccc2s1,-137
CC1CCN(c2nc3ccc(C(=O)N4CCN(Cc5ccccc5)CC4)cc3s2)CC1,-136.8
Oc1ccc(C2=NNC(=NCc3ccc4c(c3)OCO4)SC2)c(O)c1,-87.3
SMILES,aSyn UTR act
O=C(CNCc1ccccc1)Nc1ccc(Cl)cc1,-82.2
O=C(Nc1nc(-c2ccccc2)ns1)c1cccs1,-272
COc1cccc(/C=N/NC(=S)Nc2cccc(C(=O)O)c2)c1O,0
COc1ccc(C(=O)NNC(=S)NC(=O)C(C)(C)C)cc1,0
COc1ccc(-c2c(-c3cc(OC)c(OC)c(OC)c3)noc2C)cn1,0
O=C(Nc1nc(-c2cc(F)ccc2F)cs1)c1ccccn1,-115.1
C/C(=N\Nc1ncc(Cl)cc1Cl)c1ccccn1,0
CCOC(=O)c1c(C)[nH]c(C2=NNC(=Nc3ccccc3)SC2)c1C,-96.8
O=C(CSCc1ccccc1)Nc1ccc(Cl)cn1,-134
C=CCc1cccc(/C=N/NC(=O)CNc2ccccc2)c1O,0
NC(=O)C1CCN(C(=O)CCSc2ccccc2)CC1,-102.8
Nc1c(-c2ccc(Cl)cc2)nnn1-c1ccccc1,-159
CCN(CC)c1ccc(C(=O)Nc2ccccc2)cc1[N+](=O)[O-],-151
Cc1nn(-c2ccccc2)c(C)c1CCC(=O)O,-106.8
O=C(Nc1cccc(-c2cn3ccccc3n2)c1)c1cc2ccccc2oc1=O,-100
O=C(Nc1ccc(Cl)cc1)Nc1ccon1,-129.1
N#CC1=C(SCC(=O)Nc2ccccc2)NC(=O)CC1c1ccc(O)cc1 (stereo unspecified),-128.0
CC(C)Oc1cccc(-c2cc(C(=O)N3CCN(c4ncccn4)CC3)c3ccccc3n2)c1,-64
O=C(c1ccccc1)n1c(=S)nc2ccccn21,-124
Cc1ccc(/C=N/Nc2nnc(Cl)c3ccccc23)cc1,-156.7
CCOc1cc(/C=N/Nc2ccc(C(=O)O)cc2)ccc1OC(=O)c1ccccc1C,-91
Clc1cccc(Cl)c1/C=C/c1ccn[nH]1,-232.3
CCc1cc2c(N=Nc3c(O)[nH]c4ccccc34)ncnc2s1,-62
CCOC(=O)N1CCN(C(=O)c2ccc3nc(N4CCC(C)CC4)sc3c2)CC1,-123.6
CCn1cc(Br)c(C(=O)Nc2ccc(OC)cc2)n1,-117.7
SMILES,aSyn UTR act
S=C(N/N=C/c1ccc2ncccc2c1)Nc1ccccc1,0
O=C1C(=O)c2ccc(-c3ccccc3)cc2-c2ccccc21,0
CC1CN(C(=O)c2ccc(COc3ccc(C(C)C)cc3)o2)CC(C)O1 (stereo unspecified),-110.2
O=C(Cc1ccc(Cl)cc1)Nc1ccc(-c2cc3ccccc3oc2=O)c(Cl)c1,0
COc1ccc(NC(=O)c2cc(C)no2)cc1,-65
Cc1cc(N2CCN(Cc3cn(C)nc3-c3cccc(Cl)c3)CC2)cc(C)n1,0
CCS(=O)(=O)c1ccc2oc(Nc3ccccc3C)nc2c1,-121.9
Cc1cc(C)nc(N/N=C/c2ccccc2Cl)n1,-88
O=c1oc2ccccc2cc1-c1nc(-c2ccccc2)no1,-131
COc1ccc(/C=N/N2CCN(c3ccccc3OC)CC2)cc1Br,-101
Cc1ccc2nc(SCC(=O)c3ccccc3)nc(=O)n2c1,-112
COc1cccc(NC(=O)c2nnn(Cc3ccc(Br)cc3F)c2N)c1,-80
O=C(CCc1ccccc1)NNc1cc(N2CCCCC2)nc(N2CCCCC2)n1,0
NC(=O)CC1C(=O)N(c2ccccc2)C(=S)N1NC(=O)c1ccccc1 (stereo unspecified),-73

# High-throughput results as filed in PubChem.
